# Shown are actives, neighbours in structure and some others; about 12% of the full set was active somewhere.
# Sm TGR inh: inhibitors of Schistosoma mansoni thioredoxin glutathione reductase; AID 485364; Potency, µM (top dose mostly 114 µM), inactives show at the top dose activity change, negative = inhibition, actives largely listed as inhibitors; 360,000 compounds, 3% hits; purified TGR, DTNB reduction, TNB absorbance 405 nm; note: % is set by controls: 0 for no effect and ±100 for the full control effect; nearly all actives have a fitted effect of over 60% in size
#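 TGR 20 nM + NADPH 100 uM (dispensed conc.), cpd preinc 15 min RT; start with NADPH (500 uM addition) then DTNB (15 mM addition). Kinetic TNB absorbance, 405 nm filter. Four-parameter Hill fit across titration.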
# SARS PLP yeast: inhibitors of SARS-CoV papain-like protease in yeast; S. cerevisiae expressing SARS-CoV PLpro, growth rescue; Potency, µM (highest dose often 32.9 µM), for inactives: top-dose activity, positive = growth rescue, most hits filed as activators; 330,000 compounds, 0.19% hits; AID 485353; calls by dose curve; note: 0% is about no effect; nearly all actives have a fitted effect of over 55% in size
# Pf growth 96h: inhibits malaria parasite growth, 96 h. P. falciparum luciferase reporter growth, 96 h. Potency, µM (top dose mostly 28.7 µM), for the others: at the highest dose activity change, negative = inhibition, hits mostly inhibitors. 320,000 compounds, 6.9% hits. AID 504834; note: % is set by controls: 0 for no effect and ±100 for the full control effect
#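 Luminescence readout: decreased luciferase signal marks inhibited growth of reporter-expressing P. falciparum in infected red cells (2% hematocrit, 0.05% parasitemia final), exposed to compound two generations (96 h, 37 C, 5% CO2).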
# Pf growth 48h: inhibits P. falciparum growth in the first generation, 48 h | P. falciparum luciferase growth in erythrocytes, 48 h | Potency, µM (top dose mostly 28.7 µM), without a hit: at the top dose activity change, negative = inhibition, actives largely listed as inhibitors | 310,000 compounds, 5.9% hits | AID 504832; note: % is set by controls: 0 for no effect and ±100 for the full control effect
#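 Luminescence readout; reporter = integrated firefly luciferase in P. falciparum. RBC culture at 2% hematocrit, 0.1% parasitemia final, 37 C/5% CO2; decreased signal taken as growth inhibition.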
# * = called active by the depositor; ? = inconclusive; · = no result given; [ ] = remark or other dose. Unless noted, calls come from the whole dose curve; as a rule, active = well fitted curve in the direction sought with a large enough effect; inconclusive = small, poorly fitted or top-dose-only effect, or another doubt; inactive = no such curve, though single readings can be large; an effect the other way counts as inactive or inconclusive. Potency is the fitted concentration of half-maximal effect.
SMILES,Sm TGR inh,SARS PLP yeast,Pf growth 96h,Pf growth 48h
Cc1cc(C)n(CC(O)Cn2ccc3ccccc32)n1 (stereo not drawn),-17%,2%,?,·
CCC(=O)N1CCN(c2nc(CC)nc3sc4c(c23)CCCC4)CC1,3%,-9%,-26%,?
COc1ccc(CN(C)CC2CCCN(CCc3ccc(F)cc3)C2)cc1OC (stereo not drawn),0%,20%,4.7µM*,?
COc1cc2c(cc1OC)CN(C1CC(=O)N(c3c(C)cccc3C)C1=O)CC2 (stereo not drawn),?,-11%,?,6.6µM*
CCC(=O)Nc1ccc(OCc2nnc3c4ccccc4c(C)nn23)cc1,6%[57.1 µM],0%,31%,?
COc1ccc(N2CCN(C(=O)C(=O)c3c(C)n(C)c4ccccc34)CC2)cc1,1%,-1%,-46%,-16%
CCOC(=O)C1=C(C)N=c2s/c(=C\c3cccc(OCC(=O)O)c3)c(=O)n2C1c1ccccc1 (stereo not drawn),3%,-2%,0.93µM*,12µM*
N#C/C(=C\c1ccc(N2CCOCC2)o1)C(=O)NCC1CCCO1 (stereo not drawn),3%,-1%,-18%,?
O=C(CN1CCNCC1)NC1CCCCC1,·,·,5%,6%
CCOC(=O)c1cc(C#N)c(C)nc1N(CC)CC,-8%,0%,0%,28%
Clc1ccccc1C(c1nnnn1Cc1ccco1)N1CCN(Cc2ccco2)CC1 (stereo not drawn),32µM*,2%,3%,15µM*
O=C1/C(=C/N(C(=O)c2ccco2)c2ccc(Br)cc2)Sc2ccccc21,13µM*,-25%,-23%,75%
CSc1ncccc1C(=O)OCC(=O)Nc1ccc2c(c1)CCC2,-15%,-6%,12%,-7%
CNC(=O)c1cn(-c2ccccc2)c(=O)c2ccccc12,12%,-2%,70%,5%
Cc1ccc(CSCC(=O)N(C)CC(=O)Nc2ccc(Br)cc2C)cc1,50µM*,2%,-19%,-2%
CCN(C(=O)c1cc2c(s1)-c1ccccc1S(=O)(=O)C2)c1cc(OC)ccc1OC,-14%,4%,?,9.3µM*
COc1cccc(CNCc2cccc(Br)c2)c1OC,?,0%,249%,5%
CN(C)CCN1C(=O)C(O)=C(C(=O)c2cc3ccccc3o2)C1c1ccc(N(C)C)cc1 (stereo not drawn),?,-3%,9.3µM*,54%
Oc1ccc(CNc2cccc(C(F)(F)F)c2)c2cccnc12,0.32µM*,?,?,10µM*
Cc1ccc2occ(CN3CCN(c4ccccc4)CC3)c(=O)c2c1,25µM*,0%,26%,5%
CCCc1cc(=O)[nH]c(SCC(=O)Nc2cccc(S(=O)(=O)N3CCCCC3)c2)n1,-1%,0%,?,-7%
O=C(NCc1ccco1)C1CCN(C(=O)N2CCOc3ccccc32)CC1,-5%,·,·,·
CCC(C(=O)NC1CCCC1)N(C(=O)Cn1nnc(-c2ccc(C)o2)n1)c1ccc(F)cc1 (stereo not drawn),3%,7%,12µM*,-2%
OCCC1CN(Cc2cccc3c2OCO3)CCN1Cc1ccccc1 (stereo not drawn),-14%,0%,?,7%
O=C(Nc1ncccc1O)c1ccc2c(c1)OCCO2,-20%,-1%,?,?
SMILES,Sm TGR inh,SARS PLP yeast,Pf growth 96h,Pf growth 48h
CCC1=NNc2cccc3c(OC)ccc1c23,10µM*,-6%,?,·
Cn1cc(Br)c(C(=O)NNC(=O)c2cccc(Br)c2)n1,35µM*,1%,78%,28%
Cc1cc(Cl)ccc1NC(=O)CN1CCCC1,-3%,4%,-29%,-8%
Cc1cccc(C)c1NC(=O)CCCSc1nnc(-c2ccc(Cl)cc2)n1-c1ccccc1,-7%,-12%,?,-4%
O=S(=O)(NCc1ccccc1)c1ccc2c(c1)OCCO2,-2%,-1%,19%,13%
O=C(CNc1cccc(S(=O)(=O)N2CCCC2)c1)Nc1ccc(C(F)(F)F)cc1,5%,10%,1.9µM*,4.1µM*
Cc1cc(C(=O)Nc2cccc(-c3ccc(N4CCOCC4)nn3)c2)ccc1[N+](=O)[O-],-1%,-2%,10µM*,?
O=C(COc1ccc(Br)cc1CNC1CCCC1)Nc1ccccc1,15%,0%,-20%,13µM*
c1ccc(CN2CCC(N3CCC(N4CCCCCC4)CC3)CC2)cc1,-18%,9%,8.3µM*,13µM*
CCCOc1ccc(OC(=O)c2c(-c3ccccc3Cl)noc2C)cc1,-3%,·,·,·
OC(c1ccccn1)c1c[nH]c2ccccc12 (stereo not drawn),22µM*,-4%,·,24%
COc1ccc(NC(=O)CN2C(=O)CSc3ccc(S(=O)(=O)N(C)C)cc32)cc1Cl,0%,·,·,·
CN(CC(=O)Nc1cccc(F)c1)C(=O)c1cc(-c2ccccc2)nc2ccccc12,20%,-2%,?,?
Cc1ccc(CNC(=O)c2ccc(CS(=O)(=O)Cc3ccc(C)cc3)o2)cc1,6%,·,·,·
C=CCNC(=S)N1CCN(c2cc3c(cc2F)c(=O)c(C(=O)O)cn3CC)CC1,-22%,0%,2.3µM*,?
COc1ccc2c(c1OC)C(=O)N1N=C(c3ccc(O)cc3)CC21 (stereo not drawn),1%,2%,33%,1.3µM*
CCCCN(C)C(=O)C1CCN(c2ccc(S(=O)(=O)N3CCOCC3)cc2[N+](=O)[O-])CC1,45µM*,-4%,9.3µM*,?
CCOc1cc(CNC(=O)c2ccc(C)c(NC(=O)c3nsc4ccccc34)c2)ccc1OC,-1%,·,·,·
C=CCN(C(=O)Nc1ccccc1)C1CC(=O)N(c2ccc(OC)cc2)C1=O (stereo not drawn),-26%,5%,12µM*,5%
COC(=O)c1ccc(-n2nnnc2SCC(=O)Nc2ccccc2OC)cc1,-25%,-3%,·,10%
Cc1ccc(C2=NN=C(NC(=O)CSc3nc(C)cc(C)n3)SC2)cc1,-6%,-46%,-5%,?
Cc1ccc(NC(=O)Nc2nc(-c3ccc(C)s3)cs2)cc1,2%,1%,15µM*,-11%
COc1ccc(N2CCN(C(CNC(=O)C(=O)NC3CCCC3)c3ccco3)CC2)cc1 (stereo not drawn),6%,-5%,74%,46%
Cc1ccc2occ(/C=N/NC(=O)[C@@H](N)Cc3ccccc3)c(=O)c2c1,-12%,3%,-13%,?
C=CCOc1ccccc1CNc1ccc2c(c1)OCCO2,?,-4%,-48%,64%
Cc1ccc(C(=O)NC(=S)Nc2ccc(NC(=O)c3cccs3)cc2)cc1[N+](=O)[O-],6%,9%,9.3µM*,-1%
COc1ccccc1C(=O)Nc1ccc2nc(SCC(=O)N(C)c3ccccc3)sc2c1,-2%,·,·,·
O=C(Cc1n[nH]c(=O)[nH]c1=O)N/N=C/c1ccccc1O,3%,2%,32%,1.5µM*
Cc1ccc(/C=C/C(=O)Nc2ccccc2C(N)=O)o1,22µM*,·,·,·

# Assay outcomes as filed in PubChem.
